These results are taken from PubChem BioAssay AID1347416 (National Center for Advancing Translational Sciences (NCATS), 2020).

The whole screen tested about 4,100 compounds, of which about 1,600 (39%) were called active. Not shown: some 25% with an inconclusive outcome. Calls follow the shape of the dose curve; as a rule, active = well fitted inhibition curve with a large enough effect; inconclusive = small, poorly fitted or top-dose-only effect; inactive = no such curve, though single readings can be large or run the other way. This is one part of the list.
Potency is read from the fitted curve at half-maximal effect.

A short description of the experiment: qHTS Validation assay for Inhibitors of Plasmodium falciparum Dd2 growth in vitro. Also: nearly all actives have a fitted effect of over 70% in size. Conditions: P. falciparum Dd2 in RBCs, SYBR Green growth, 72 h; series mostly up to 28.7 µM. The method in brief:
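P. falciparum Dd2-infected red blood cells (2.5% hematocrit, 0.3% parasitemia) grown 72 h at 37 °C under 5% O2 with compounds in a titration, 29 uM to 0.5 nM final. Growth read as SYBR Green-1 fluorescence after ~16 h lysis; artesunate 300 nM as positive control.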
(In general: In qHTS, concentration-response curves come from the screen itself.)
As for `COc1cc(F)ccc1-c1nc(-c2c(C)noc2C)cc2[nH]c(C)cc12`, the Potency result was “inactive”. For `Cc1ccccc1OCCn1cc(C(=O)c2ccco2)c2ccccc21`, the Potency was 5.31 µM (active). The result for `CCc1ccc(CN(C(=O)c2nc(SC)ncc2Cl)C2CCS(=O)(=O)C2)cc1` (configuration not stated) reads “inactive”; that for `c1ccc(Nc2cc3c(cn2)CN(Cc2ccc4[nH]ccc4c2)CCN3)cc1`, 1.37 µM (active); that for `Cc1oc(C(C)C)cc1C(=O)N1CC[C@](C)(O)[C@@H](O)C1`, “inactive”. For the molecule `COc1ccccc1CN1CCC(CNC(=O)c2cnn(-c3cccc(Cl)c3)c2C2CCN(C(=O)OC(C)(C)C)CC2)CC1`, the Potency is 7.5 µM (active). As to `CS(=O)(=O)c1ccc(C(=O)Nc2ccc(-c3nc4ccccc4[nH]3)cc2)cc1`, the Potency is 7.5 µM (active). For the molecule `CCCCCNC(=O)C1CCC(Cn2c(=O)c3sccc3n(CC(=O)N3CCCC3)c2=O)CC1` (configuration not stated), the Potency result was “inactive”.

For the molecule `Cc1cccc(OCC2(CNCc3cccnc3)C[C@@H](O)[C@@H](O)C2)n1` (some centres not stated), the Potency result is “inactive”. For the molecule `Cc1ccc(C)c(OCCn2cc(C(=O)c3ccco3)c3ccccc32)c1`, the Potency is 5.31 µM (active). `CC(C)COc1ccc(C(=O)N/C(=C\c2cccc([N+](=O)[O-])c2)C(=O)OC(C)C)cc1`: the Potency is 0.531 µM (active).

In the case of `O=C(Nc1nc(-c2ccccn2)cs1)c1ccc(F)c(S(=O)(=O)N2CCOCC2)c1`, the Potency is 2.11 µM (active). `CCC(=O)N1CCc2cc(Br)cc(S(=O)(=O)C3(C(=O)OC)CC3)c21`: the Potency is 3.76 µM (active). As for `CN1CC2(CCCN(CC3CC3)C2)c2cc(C(=O)NCCOc3ccccc3)ccc21` (configuration not stated), the Potency was 17.2 µM (active). In the case of `CCOC(=O)c1ccc(Nc2nnc(C(C)(C)C)c(=O)[nH]2)cc1`, the Potency is 13.3 µM (active). For the molecule `CC(=O)NCCc1ncc(C)n1C1CCCCCC1`, the Potency entry is “inactive”. Turning to `COc1ccc2[nH]c(C[C@@H]3C[C@@H](C(C)C)[C@H](CNCc4ccccc4O)C=C3C)nc2n1`, the Potency was 0.243 µM (active). `CCC1Oc2ccc(NC(=O)COC)cc2CN(Cc2ccc(F)cc2)C1=O` (configuration not stated): the Potency result is “inactive”. For `CC(C)c1nc2c(c(-c3ccc(O)cc3)n1)CN(Cc1cccc(F)c1)CC2`, the Potency is 9.44 µM (active). For the molecule `CCOC(=O)c1sc(NC(=O)C(C)Sc2nc(-c3ccccc3)cc(C(F)(F)F)n2)c(C(=O)OC)c1C` (configuration not stated), the Potency was 2.37 µM (active). As for `O=C(CCC1CCN(S(=O)(=O)c2ccccc2)CC1)NCc1ccc(F)cc1`, the Potency result was “inactive”. As to `CN(C)Cc1c(O)ccc2oc(Cc3ccccc3)cc12`, the Potency was 0.422 µM (active). For the molecule `CCN1CCN(C(=O)c2ccc(-c3nnc4ccc(NC(=O)C5CC5)cn34)cc2)CC1`, the Potency is 6.68 µM (active).

As to `c1ccc(-c2noc(-c3cncnc3NC3CCCCCC3)n2)cc1`, the Potency entry was “inactive”. Consider `CNC(=O)c1cc(-c2ccc([S+](C)(=O)[O-])cc2)cc2c1OCCN2Cc1cccnc1`, for which the Potency result was “inactive”. `O=C1C(c2ccc(C(F)(F)F)cc2)=C(Nc2ccc(Cl)cc2)c2ccccc21`: the Potency was 1.5 µM (active). Regarding `O=C(C[C@@H]1CCNC[C@@H]1Cc1cc(CSc2ccccc2)on1)N1CCN(c2ccccc2)CC1`, the Potency was 8.41 µM (active). For the molecule `CN(C)C[C@@H]1CN(c2ccncn2)C[C@H]1NC(=O)c1cnco1`, the Potency result is “inactive”.

With `COc1cc2nc(NCc3ccccc3Cl)n3nc(-c4cccnc4)nc3c2cc1OC`, the Potency was 2.11 µM (active). Regarding `CN(C)C(=O)N1CCCC(C(=O)NCc2nc(C3CCCCC3)no2)C1` (configuration not stated), the Potency entry is “inactive”. Consider `COc1cc2nc(NCc3ccccc3)n3nc(-c4ccccc4)nc3c2cc1OC`, for which the Potency was 0.422 µM (active). In the case of `CC(=O)C1=C(c2ccc(Br)cc2)N(C(C)=O)n2c(nnc2C2CCCCC2)S1` it was 2.99 µM (active); in that of `CCCn1cnnc1CNC(=O)CC1C(=O)NCCN1Cc1ccoc1` (configuration not stated), “inactive”; in that of `CCCOc1cccc(C2c3c(oc4ccc(F)cc4c3=O)C(=O)N2Cc2ccc3c(c2)OCO3)c1` (configuration not stated), “inactive”. With `c1ccc(-[n+]2nc(Nc3cccc4ccccc34)sc2-c2c3ccccc3cc3ccccc23)cc1`, the Potency was 5.96 µM (active). `Cc1ccc(CSC2=Nc3ccccc3C3=NC(CC(=O)NCc4ccco4)C(=O)N23)cc1` (configuration not stated): the Potency is 6.68 µM (active). Take `CC(C)CNC(=O)c1nc(-c2ccc(Cl)cc2)c2cnccn12`: the Potency was 8.63 µM (active).

`CCN(CC)CCCNC(=O)C1CCN(S(=O)(=O)CC)CC1`: the Potency result was “inactive”. As to `O=C(N/N=C/c1ccc(OCc2ccccc2)cc1)c1ccco1`, the Potency is 13.3 µM (active).

With `O=C(c1nnc(CN2CCC(F)(F)CC2)n1-c1cccnc1)N1CCC[C@@H]1C(c1ccccc1)c1ccccc1`, the Potency is 15 µM (active).

As for `Cc1ccc(C(=O)NN2C(=O)C3C4C=CC(C4)[C@@H]3C2=O)cc1` (some centres not stated), the Potency entry is “inactive”. `O=C1NCc2ccccc2CC12CCCN(Cc1ccccc1)C2` (configuration not stated): the Potency result was “inactive”. For the molecule `COc1ccccc1N1CCN(C(c2cc3ccc(C)cc3[nH]c2=O)c2nnnn2C2CCCC2)CC1` (configuration not stated), the Potency is 7.5 µM (active).

For the molecule `Cc1ccc(C(=O)N2CCc3cc(CNC(=O)CCc4ccccc4)ccc32)cc1`, the Potency entry was “inactive”.

For `Oc1ccccc1Nc1nc(-c2ccccc2O)nc2ccccc12`, the Potency is 0.944 µM (active).

With `CC1(c2ccccc2)N(Cc2cccnc2)C(=O)OC12CCN(C(=O)Cc1ccc(Cl)cc1)CC2` (configuration not stated), the Potency was 13.3 µM (active). For `Cc1cccc(NC(=O)Cn2nc3n(c2=O)CCCC3)c1C`, the Potency entry was “inactive”. In the case of `Cc1ccc(C(=O)N2CCCn3cc(-c4cccc(C#N)c4)nc32)cc1`, the Potency entry was “inactive”. The result for `CCOC(=O)c1ccc2c(c1)[C@@H]1C=CC[C@@H]1[C@H](c1cccc(OC)c1OC)N2` reads 2.66 µM (active); that for `COc1ccc(Nc2c(-c3cc(Br)ccc3O)nc3ncccn23)cc1OC`, 4.73 µM (active); that for `CCN(CC)S(=O)(=O)c1ccc(NC(=O)CCc2c(C)nc3cc(-c4ccc(Cl)cc4)nn3c2C)cc1`, 4.73 µM (active). Take `CC1CCCCN1Cc1c(O)ccc2c(=O)c(-c3nc4ccccc4s3)c(N)oc12` (configuration not stated): the Potency was 1.06 µM (active). In the case of `CN(C)c1ccc2ncc(Nc3ccc(Oc4ccccc4)cc3)n2n1`, the Potency was 8.63 µM (active).

Take `CCOc1ccccc1C(=O)N1CC(=O)Nc2ccc(Cl)cc2C1c1ccccc1` (configuration not stated): the Potency was 9.44 µM (active). Regarding `CCCc1cc(=O)oc2c(C)c(O)c(CN3CCCCC3)cc12`, the Potency was 3.35 µM (active). `CCc1nc2c(c(-c3ccc(O)cc3)n1)CCN(Cc1ccc(OC)cc1)CC2`: the Potency was 6.68 µM (active).

Consider `O=C(NC1CCCN(c2cc(-c3ccccc3)[nH]n2)C1)c1ccccc1` (configuration not stated), for which the Potency result is “inactive”. Take `COc1cccc(CNC(=O)N[C@@H]2CN(Cc3ccncc3)C[C@H]2CN(C)C)c1`: the Potency result was “inactive”. `COCCOc1cc(=O)n2c(c1C(=O)NCc1ccc(OC)cc1)CCOCC2`: the Potency entry is “inactive”. Consider `C#Cc1ccc(C(=O)Nc2ccc(N3CCC(C)CC3)c(C(N)=O)c2)cc1`, for which the Potency is 6.68 µM (active). Turning to `COc1ccc(CNC[C@H]2O[C@H](Cc3cc(-c4ccc(OC)cc4)on3)CC[C@@H]2O)cc1`, the Potency was 10.6 µM (active). As for `OC(CNCC1CCCO1)Cn1c2ccc(Cl)cc2c2cc(Cl)ccc21` (configuration not stated), the Potency was 1.19 µM (active).

Regarding `Cc1ncoc1C(=O)N1CCCCCC1c1nnc(-c2ccccc2)o1` (configuration not stated), the Potency entry is “inactive”. As to `COc1cc(C(=O)NC2CCN(c3cc(-c4ccccc4)[nH]n3)CC2)cc(OC)c1OC`, the Potency was 5.96 µM (active). Turning to `OC1CCN(c2cc(N3CCOC(c4ccc(F)cc4)C3)ncn2)CC1` (configuration not stated), the Potency entry is “inactive”. In the case of `O=C(Cc1cccc(F)c1)N1CCCC(Cc2nc(C3CCOCC3)no2)C1` (configuration not stated) it was “inactive”; in that of `O=C(Nc1cccnc1)c1cc(-c2cccnc2)nc2ccc(Br)cc12`, 2.66 µM (active); in that of `CCN(CC)CCNC(=O)c1ccc(NC(=O)c2ccc(S(=O)(=O)N3CCCCCC3)cc2)cc1`, 8.41 µM (active). Turning to `CN(CC1CCN(CCc2ccc(Cl)cc2)CC1)C(=O)c1ccccc1C#N`, the Potency entry was “inactive”. `CCSc1nc2sc3c(c2c(=O)n1-c1ccccc1)CCN(C)C3`: the Potency is 6.68 µM (active). With `CCc1nc(NC(=O)C2c3ccccc3C(=O)N(CCOC)C23CCCC3)sc1C` (configuration not stated), the Potency is 5.96 µM (active). For `O=C(c1ccc2ncccc2c1)N1CCc2c(nc3cc[nH]n3c2=O)C1`, the Potency entry was “inactive”. In the case of `CCOC(=O)C1(Cc2ccc(Cl)cc2)CCN(Cc2ccc(OC)cc2O)CC1` it was 0.188 µM (active); in that of `O=C(Nc1nc(-c2ccccn2)cs1)Nc1ccc(F)cc1F`, 5.31 µM (active); in that of `O=C(Nc1nc2c(F)cccc2s1)c1ccc(S(=O)(=O)N2CCCc3ccccc32)cc1`, “inactive”. The result for `COc1ccc(C(=O)/C=C/Nc2cc(C)ccn2)cc1` reads “inactive”; that for `CCc1ccc(S(=O)(=O)Nc2cc(-c3cn4ccccc4n3)ccc2C)cc1`, “inactive”. The result for `COc1cnc(-c2ccccn2)nc1Sc1ccc(Cl)cc1` reads 5.96 µM (active); that for `COc1cc(NC(=O)c2cc(-c3cccs3)on2)c(OC)cc1Cl`, “inactive”; that for `Oc1ccccc1CN1CCCC(N2CCN(c3cccc(C(F)(F)F)c3)CC2)C1` (configuration not stated), 1.33 µM (active). For `Cc1ccc(-n2cc(CNCCc3ncc(C)[nH]3)c(-c3ccc(F)cc3)n2)cc1`, the Potency was 15 µM (active). Turning to `CN1CCN(c2ccc(Nc3ccnc4cc(Cl)ccc34)cc2)CC1`, the Potency is 0.188 µM (active). In the case of `CCn1ncc(N2CCC(NC(=O)COc3ccc(F)cc3)CC2)cc1=O` it was “inactive”; in that of `CCO[C@H]1OC(C(=O)N2CCN(Cc3ccc4c(c3)OCO4)CC2)=C[C@@H](c2cn(C(C)=O)c3ccccc23)[C@@H]1CCCO`, 8.41 µM (active); in that of `Cc1ccc(NC(=O)c2ccc(NCCCN3CCC(C)CC3)c([N+](=O)[O-])c2)cc1F`, 6.68 µM (active). Turning to `CN(C)C(=O)c1ccc(OC2CCN(C(=O)c3cccs3)CC2)nc1`, the Potency result was “inactive”.

On to `COCC1CN(C)CC12CCN(C(=O)CC1=CCCCC1)CC2` (configuration not stated), for which the Potency result was “inactive”.
